Results on two molecules are retold here after ChEMBL document CHEMBL1961873, “Compounds: GSK PKIS; Assays: Nanosyn kinase panel” (2012).

Assay [1] deals with Protein kinase C gamma type (Homo sapiens) (UniProt P05129). Conditions: at 1 µM.
In assay [2] the target is T1, Protein kinase C iota type (Homo sapiens) (UniProt P41743).
T1 sequence (whole entry): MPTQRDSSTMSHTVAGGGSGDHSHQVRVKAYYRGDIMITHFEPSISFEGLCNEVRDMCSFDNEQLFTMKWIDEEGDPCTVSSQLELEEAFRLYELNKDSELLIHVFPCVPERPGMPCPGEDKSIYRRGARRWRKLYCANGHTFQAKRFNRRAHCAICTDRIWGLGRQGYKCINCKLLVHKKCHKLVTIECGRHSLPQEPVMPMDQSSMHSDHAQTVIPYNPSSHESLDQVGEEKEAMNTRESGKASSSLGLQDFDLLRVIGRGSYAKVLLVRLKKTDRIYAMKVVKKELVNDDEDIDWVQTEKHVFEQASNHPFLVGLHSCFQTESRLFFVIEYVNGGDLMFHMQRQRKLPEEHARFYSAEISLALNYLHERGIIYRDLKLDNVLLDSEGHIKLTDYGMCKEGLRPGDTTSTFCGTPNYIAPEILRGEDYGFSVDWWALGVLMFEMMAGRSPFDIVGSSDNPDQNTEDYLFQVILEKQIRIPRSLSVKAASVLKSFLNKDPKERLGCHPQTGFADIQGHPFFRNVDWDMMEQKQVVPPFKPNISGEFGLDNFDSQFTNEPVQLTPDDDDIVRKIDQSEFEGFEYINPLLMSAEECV
The following applies: at 0.1 µM.

The target in assay [3] is T1, Protein kinase C iota type (Homo sapiens). Conditions: at 1 µM.
The target in assay [4] is Protein kinase C theta type (Homo sapiens) (UniProt Q04759). The following applies: at 0.1 µM.
Assay [5] has the same target. Conditions: at 1 µM.
For assay [6], the target named is Protein kinase C beta type (Homo sapiens) (UniProt P05771). The following applies: at 0.1 µM.
The target is the same in assay [7]. Conditions: at 1 µM.
For assay [8], the target named is T2, Serine/threonine-protein kinase D1 (Homo sapiens) (UniProt Q15139).
T2 sequence (whole entry): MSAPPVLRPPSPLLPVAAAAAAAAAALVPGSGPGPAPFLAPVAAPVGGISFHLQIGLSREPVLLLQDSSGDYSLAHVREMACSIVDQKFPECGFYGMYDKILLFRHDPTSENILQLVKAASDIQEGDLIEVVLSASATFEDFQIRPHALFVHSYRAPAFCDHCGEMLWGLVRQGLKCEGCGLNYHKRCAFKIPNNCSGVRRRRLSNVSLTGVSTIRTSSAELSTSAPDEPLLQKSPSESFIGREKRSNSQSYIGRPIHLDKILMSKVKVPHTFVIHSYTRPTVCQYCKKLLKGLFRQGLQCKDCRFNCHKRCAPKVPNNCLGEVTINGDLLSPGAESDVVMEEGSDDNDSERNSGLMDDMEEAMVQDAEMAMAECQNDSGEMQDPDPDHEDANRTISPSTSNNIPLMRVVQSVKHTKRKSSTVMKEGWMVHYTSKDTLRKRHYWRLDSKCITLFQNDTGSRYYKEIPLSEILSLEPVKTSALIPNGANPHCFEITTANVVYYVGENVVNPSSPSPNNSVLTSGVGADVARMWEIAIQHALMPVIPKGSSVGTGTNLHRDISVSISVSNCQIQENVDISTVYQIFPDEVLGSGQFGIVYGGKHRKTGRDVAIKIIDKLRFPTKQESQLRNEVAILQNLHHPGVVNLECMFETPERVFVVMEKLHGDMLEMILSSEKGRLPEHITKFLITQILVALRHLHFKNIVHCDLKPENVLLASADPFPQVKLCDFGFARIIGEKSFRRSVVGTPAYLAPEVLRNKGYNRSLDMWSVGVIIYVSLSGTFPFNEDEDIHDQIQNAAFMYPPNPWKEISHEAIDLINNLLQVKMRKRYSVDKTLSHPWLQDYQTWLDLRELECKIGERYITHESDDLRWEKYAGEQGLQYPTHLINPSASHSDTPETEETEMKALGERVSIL
Conditions: at 0.1 µM.

The target of assay [9] is T2, Serine/threonine-protein kinase D1 (Homo sapiens). Conditions: at 1 µM.
The target in assay [10] is T3, Serine/threonine-protein kinase D2 (Homo sapiens) (UniProt Q9BZL6).
T3 sequence (whole entry): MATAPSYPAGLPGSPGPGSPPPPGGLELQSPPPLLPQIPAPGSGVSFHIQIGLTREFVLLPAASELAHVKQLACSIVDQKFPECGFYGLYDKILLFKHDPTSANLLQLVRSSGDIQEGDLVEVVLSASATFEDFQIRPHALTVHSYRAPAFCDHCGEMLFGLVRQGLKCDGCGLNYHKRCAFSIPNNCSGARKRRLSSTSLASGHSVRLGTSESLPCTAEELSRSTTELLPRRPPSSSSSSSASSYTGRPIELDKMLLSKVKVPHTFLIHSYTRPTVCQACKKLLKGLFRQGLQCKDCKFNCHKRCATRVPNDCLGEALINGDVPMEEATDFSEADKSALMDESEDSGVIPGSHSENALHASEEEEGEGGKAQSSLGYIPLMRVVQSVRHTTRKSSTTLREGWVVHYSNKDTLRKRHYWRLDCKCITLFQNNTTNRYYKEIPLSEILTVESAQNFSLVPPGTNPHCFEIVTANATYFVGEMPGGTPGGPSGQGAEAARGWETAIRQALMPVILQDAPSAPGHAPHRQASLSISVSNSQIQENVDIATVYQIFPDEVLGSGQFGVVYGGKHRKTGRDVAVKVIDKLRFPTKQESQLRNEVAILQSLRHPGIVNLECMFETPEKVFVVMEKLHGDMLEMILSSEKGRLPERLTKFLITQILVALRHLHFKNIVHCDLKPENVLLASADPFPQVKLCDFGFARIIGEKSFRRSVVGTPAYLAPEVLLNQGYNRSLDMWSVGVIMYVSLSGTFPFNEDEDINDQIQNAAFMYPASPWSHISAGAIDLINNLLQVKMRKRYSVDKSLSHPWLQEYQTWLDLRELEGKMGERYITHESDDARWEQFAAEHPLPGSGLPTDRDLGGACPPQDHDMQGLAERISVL
Conditions: at 0.1 µM.

The target of assay [11] is T3, Serine/threonine-protein kinase D2 (Homo sapiens). Conditions: at 1 µM.
Assay [12] has as its target T4, Serine/threonine-protein kinase D3 (Homo sapiens) (UniProt O94806).
T4 sequence (whole entry): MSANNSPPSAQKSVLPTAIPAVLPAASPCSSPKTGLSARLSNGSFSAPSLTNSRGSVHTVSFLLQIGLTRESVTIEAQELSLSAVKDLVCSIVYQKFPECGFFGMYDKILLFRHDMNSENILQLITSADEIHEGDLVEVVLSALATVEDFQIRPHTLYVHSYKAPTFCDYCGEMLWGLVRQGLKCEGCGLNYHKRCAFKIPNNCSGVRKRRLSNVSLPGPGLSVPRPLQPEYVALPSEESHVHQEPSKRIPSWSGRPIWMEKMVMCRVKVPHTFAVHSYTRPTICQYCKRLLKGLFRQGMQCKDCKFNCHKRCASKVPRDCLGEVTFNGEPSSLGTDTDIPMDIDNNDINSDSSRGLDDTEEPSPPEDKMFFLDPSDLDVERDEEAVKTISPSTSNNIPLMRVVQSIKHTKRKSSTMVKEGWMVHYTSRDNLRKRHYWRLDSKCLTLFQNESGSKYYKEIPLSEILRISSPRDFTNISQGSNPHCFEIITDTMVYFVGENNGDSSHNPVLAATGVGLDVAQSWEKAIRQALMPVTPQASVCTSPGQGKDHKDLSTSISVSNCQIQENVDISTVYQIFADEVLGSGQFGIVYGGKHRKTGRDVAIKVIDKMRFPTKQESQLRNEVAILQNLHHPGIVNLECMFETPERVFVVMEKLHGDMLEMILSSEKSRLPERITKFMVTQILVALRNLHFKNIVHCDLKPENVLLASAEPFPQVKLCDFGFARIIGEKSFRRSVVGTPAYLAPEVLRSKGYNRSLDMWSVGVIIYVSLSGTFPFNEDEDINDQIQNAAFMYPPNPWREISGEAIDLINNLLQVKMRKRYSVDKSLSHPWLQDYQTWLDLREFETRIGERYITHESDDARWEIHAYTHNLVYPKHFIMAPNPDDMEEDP
Conditions: at 0.1 µM.

In assay [13] the target is T4, Serine/threonine-protein kinase D3 (Homo sapiens). The following applies: at 1 µM.
The target of assay [14] is T5, cGMP-dependent protein kinase 1 (Homo sapiens) (UniProt Q13976).
T5 sequence (whole entry): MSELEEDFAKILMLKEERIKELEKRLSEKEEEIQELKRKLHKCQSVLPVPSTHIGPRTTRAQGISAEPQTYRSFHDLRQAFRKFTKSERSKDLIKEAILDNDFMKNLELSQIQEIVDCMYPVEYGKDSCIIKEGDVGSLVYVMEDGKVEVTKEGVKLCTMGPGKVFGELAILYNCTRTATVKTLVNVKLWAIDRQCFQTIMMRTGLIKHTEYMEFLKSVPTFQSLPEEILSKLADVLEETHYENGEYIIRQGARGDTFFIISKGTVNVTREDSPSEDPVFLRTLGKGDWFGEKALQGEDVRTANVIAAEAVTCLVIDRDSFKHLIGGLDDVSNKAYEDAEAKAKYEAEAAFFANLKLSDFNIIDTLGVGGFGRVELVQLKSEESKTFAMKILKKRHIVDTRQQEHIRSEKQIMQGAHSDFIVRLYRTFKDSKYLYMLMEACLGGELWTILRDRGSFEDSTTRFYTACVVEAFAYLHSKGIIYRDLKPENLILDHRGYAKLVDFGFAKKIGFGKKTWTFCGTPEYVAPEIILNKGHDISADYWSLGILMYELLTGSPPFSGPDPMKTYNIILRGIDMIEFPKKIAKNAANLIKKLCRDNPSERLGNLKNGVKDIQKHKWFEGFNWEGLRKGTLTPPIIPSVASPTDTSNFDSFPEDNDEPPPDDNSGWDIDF
The following applies: at 0.1 µM.

For assay [15], the target named is T5, cGMP-dependent protein kinase 1 (Homo sapiens). The following applies: at 1 µM.
Assay [16] concerns the target T6, cGMP-dependent protein kinase 2 (Homo sapiens) (UniProt Q13237).
T6 sequence (whole entry): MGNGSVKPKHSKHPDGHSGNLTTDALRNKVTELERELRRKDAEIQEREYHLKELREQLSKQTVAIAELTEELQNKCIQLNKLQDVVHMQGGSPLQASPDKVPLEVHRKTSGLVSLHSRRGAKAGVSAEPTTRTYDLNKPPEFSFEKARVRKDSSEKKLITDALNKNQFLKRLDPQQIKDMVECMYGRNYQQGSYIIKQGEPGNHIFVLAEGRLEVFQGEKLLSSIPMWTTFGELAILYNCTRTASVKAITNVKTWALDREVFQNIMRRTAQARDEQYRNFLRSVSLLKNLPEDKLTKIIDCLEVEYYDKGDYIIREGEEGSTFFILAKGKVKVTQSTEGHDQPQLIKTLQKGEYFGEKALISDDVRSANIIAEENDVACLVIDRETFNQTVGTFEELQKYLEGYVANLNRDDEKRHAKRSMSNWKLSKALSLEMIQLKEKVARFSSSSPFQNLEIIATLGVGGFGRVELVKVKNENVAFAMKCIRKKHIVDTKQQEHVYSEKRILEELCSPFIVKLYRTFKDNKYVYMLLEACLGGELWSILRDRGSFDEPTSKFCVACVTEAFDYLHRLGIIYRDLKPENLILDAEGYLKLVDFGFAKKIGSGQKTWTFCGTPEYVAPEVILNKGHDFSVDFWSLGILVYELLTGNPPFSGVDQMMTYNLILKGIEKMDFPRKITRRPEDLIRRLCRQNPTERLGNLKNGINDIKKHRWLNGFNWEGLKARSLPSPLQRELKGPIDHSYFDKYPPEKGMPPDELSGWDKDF
Conditions: at 0.1 µM.

Assay [17] addresses T6, cGMP-dependent protein kinase 2 (Homo sapiens). Conditions: at 1 µM.
In assay [18] the target is T7, cAMP-dependent protein kinase catalytic subunit PRKX (Homo sapiens) (UniProt P51817).
T7 sequence (whole entry): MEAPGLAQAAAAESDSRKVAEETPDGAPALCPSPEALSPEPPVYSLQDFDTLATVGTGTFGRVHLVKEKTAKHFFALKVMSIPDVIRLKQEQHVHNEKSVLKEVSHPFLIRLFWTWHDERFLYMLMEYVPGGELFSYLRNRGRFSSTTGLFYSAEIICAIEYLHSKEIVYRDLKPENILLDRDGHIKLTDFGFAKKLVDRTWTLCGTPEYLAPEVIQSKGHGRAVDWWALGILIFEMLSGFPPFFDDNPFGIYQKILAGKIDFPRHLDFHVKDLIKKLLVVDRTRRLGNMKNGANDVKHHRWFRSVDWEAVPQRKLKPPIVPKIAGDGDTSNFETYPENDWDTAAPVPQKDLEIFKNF
Conditions: at 0.1 µM.

In assay [19] the target is T7, cAMP-dependent protein kinase catalytic subunit PRKX (Homo sapiens). Conditions: at 1 µM.
Assay [20] addresses Rho-associated protein kinase 1 (Homo sapiens) (UniProt Q13464). Conditions: at 0.1 µM.

Molecules are shown by their SMILES.

Chain of Protein kinase C beta type (Homo sapiens) (P05771 2-671 limits assumed): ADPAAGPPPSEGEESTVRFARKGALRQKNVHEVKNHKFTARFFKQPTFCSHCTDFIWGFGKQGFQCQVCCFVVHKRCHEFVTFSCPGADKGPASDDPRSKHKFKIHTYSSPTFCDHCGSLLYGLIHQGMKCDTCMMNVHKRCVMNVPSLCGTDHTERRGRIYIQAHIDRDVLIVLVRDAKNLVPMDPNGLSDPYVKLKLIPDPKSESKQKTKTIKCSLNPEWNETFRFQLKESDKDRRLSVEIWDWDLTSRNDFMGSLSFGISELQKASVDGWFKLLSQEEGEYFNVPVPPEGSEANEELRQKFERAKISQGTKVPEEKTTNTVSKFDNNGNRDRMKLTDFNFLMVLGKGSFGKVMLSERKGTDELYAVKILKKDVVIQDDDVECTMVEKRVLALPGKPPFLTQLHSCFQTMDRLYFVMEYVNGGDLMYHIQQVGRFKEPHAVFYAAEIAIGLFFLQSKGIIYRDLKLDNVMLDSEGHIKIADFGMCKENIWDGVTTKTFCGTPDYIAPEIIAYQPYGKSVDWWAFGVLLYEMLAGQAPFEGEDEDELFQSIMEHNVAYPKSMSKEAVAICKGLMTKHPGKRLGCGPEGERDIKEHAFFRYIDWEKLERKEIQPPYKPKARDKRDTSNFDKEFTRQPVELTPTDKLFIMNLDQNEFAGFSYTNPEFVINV
Chain of Protein kinase C theta type (Homo sapiens) (Q04759 whole entry, looked up): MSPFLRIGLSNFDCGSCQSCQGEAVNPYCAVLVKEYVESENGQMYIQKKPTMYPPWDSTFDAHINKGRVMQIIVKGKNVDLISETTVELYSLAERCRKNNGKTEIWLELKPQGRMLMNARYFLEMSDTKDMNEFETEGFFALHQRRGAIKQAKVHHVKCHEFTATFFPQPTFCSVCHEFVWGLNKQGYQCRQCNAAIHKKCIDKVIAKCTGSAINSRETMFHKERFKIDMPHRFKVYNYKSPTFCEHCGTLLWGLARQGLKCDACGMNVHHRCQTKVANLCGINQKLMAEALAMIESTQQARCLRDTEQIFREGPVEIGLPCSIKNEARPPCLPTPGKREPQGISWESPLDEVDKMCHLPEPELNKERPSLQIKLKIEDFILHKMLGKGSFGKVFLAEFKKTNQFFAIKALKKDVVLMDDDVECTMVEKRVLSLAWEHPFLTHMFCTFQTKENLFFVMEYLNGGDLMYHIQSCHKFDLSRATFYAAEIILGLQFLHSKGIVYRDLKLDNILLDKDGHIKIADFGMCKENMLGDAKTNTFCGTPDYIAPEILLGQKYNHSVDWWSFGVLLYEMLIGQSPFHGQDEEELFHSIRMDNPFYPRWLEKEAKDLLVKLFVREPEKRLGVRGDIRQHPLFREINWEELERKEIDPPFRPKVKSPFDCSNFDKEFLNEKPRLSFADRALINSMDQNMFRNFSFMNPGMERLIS
Chain of Rho-associated protein kinase 1 (Homo sapiens) (Q13464 2-1354 limits assumed): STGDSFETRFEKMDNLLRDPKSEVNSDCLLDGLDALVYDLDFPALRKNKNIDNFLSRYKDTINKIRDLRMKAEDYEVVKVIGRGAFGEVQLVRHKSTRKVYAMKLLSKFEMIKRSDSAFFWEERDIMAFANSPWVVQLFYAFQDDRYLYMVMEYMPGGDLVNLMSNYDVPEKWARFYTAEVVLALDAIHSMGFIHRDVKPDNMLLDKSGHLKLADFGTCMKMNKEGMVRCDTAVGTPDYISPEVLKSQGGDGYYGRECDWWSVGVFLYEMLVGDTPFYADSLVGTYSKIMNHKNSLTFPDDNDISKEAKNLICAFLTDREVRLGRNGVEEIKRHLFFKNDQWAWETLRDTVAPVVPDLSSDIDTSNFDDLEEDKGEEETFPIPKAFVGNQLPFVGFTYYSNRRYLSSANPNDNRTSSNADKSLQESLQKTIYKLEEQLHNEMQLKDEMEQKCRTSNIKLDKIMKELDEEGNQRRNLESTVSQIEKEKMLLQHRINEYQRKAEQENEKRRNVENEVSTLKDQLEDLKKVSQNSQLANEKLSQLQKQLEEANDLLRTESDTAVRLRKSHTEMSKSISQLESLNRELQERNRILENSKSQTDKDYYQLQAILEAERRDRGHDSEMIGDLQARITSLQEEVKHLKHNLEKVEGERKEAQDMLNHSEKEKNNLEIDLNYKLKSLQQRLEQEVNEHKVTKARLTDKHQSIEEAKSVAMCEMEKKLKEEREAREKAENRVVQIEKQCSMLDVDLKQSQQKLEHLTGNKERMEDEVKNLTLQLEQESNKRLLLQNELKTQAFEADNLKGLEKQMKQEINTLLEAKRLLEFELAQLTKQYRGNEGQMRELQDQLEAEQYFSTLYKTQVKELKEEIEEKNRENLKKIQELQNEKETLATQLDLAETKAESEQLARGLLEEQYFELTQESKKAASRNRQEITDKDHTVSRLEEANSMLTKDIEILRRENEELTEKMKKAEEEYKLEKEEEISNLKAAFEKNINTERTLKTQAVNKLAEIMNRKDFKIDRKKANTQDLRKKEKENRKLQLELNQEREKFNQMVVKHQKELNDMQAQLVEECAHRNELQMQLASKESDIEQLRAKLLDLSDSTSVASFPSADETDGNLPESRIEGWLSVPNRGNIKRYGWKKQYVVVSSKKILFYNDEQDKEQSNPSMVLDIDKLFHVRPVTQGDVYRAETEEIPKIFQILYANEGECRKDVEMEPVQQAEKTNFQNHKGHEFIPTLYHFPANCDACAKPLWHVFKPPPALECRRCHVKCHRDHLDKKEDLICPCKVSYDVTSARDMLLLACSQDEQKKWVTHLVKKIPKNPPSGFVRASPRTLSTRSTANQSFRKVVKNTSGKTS

As to `N#Cc1ccc(Oc2nccc(-c3c(-c4ccc(F)cc4)ncn3C3CCNCC3)n2)cc1`, the inhibition amounted to 4.11% in assay [1]; 2.09% in assay [2]; 2.63% in assay [3]; 2.28% in [4]; 3.89% in [5]; 0.99% in [6]. The inhibition in assay [7] was determined as 3.08%; in assay [8], 5.51%; in [9] it was 8.1%; in [10], 4.63%; in assay [11] it was 5.05%; in [12], 5.58%. Besides, the inhibition was 5.89% in assay [13]; 2.79% in assay [14]; 2.48% in assay [15]; 2.19% in assay [16]; 2.92% in assay [17]; 1.03% in assay [18]. Moreover, the inhibition in [19] came to 2.01%; in [20], 2.51%.
Turning to `C#Cc1cccc(Nc2ncnc3ccc(OCCCCNCCS(C)(=O)=O)cc23)c1`, the inhibition in assay [1] amounted to 7.74%; in assay [2], 2.69%; in [3] it was 1.19%; in [4] it was 3.71%; in [5], 5.27%; in [6] it was 1.93%. The inhibition in assay [7] stood at 6.61%; in assay [8], 2.59%; in assay [9], 25%; in [10] it was 4.1%; in assay [11] it was 26.7%; in assay [12], 3.35%. Also, the inhibition in [13] is 15%; in assay [14], 1.04%; in assay [15] it was 7.37%; in [16] it was 2.75%; in assay [17], 8.83%; in assay [18] it was 2.48%. The inhibition came to 4.38% in [19] and 1.86% in assay [20].

The inhibition is the drop in the measured response relative to a control, in per cent. Higher therefore signals strong suppression.
